This is part of a sample that, as a whole, favours compounds with a hit. Of some 79,000 tested, about 15% had one in any assay. Calls of active or inactive are those of the source. Rule as the data show it: active = growth inhibition above about 70%; inactive = the rest.
Assays:
[1] = NCI Yeast Anticancer Drug Screen. Data for the rad52 strain (AID 147);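 also: 0% = growth of vehicle-treated control cultures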; settings: S. cerevisiae rad52 mutant growth inhibition, hits give high values
Procedure, shortened: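 Inhibition of yeast growth, referenced to vehicle controls, was the measured output for a strain with defective DNA damage repair.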

[2] = NCI Yeast Anticancer Drug Screen. Data for the wt1 strain (AID 149);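 also: 0% = growth of vehicle-treated wt1 cultures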; settings: S. cerevisiae wt1 strain (SPY 50644) growth inhibition, hits give high values
Procedure, shortened: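 The wt1 strain was treated with compounds, and growth was compared with vehicle-treated cultures to give inhibition.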

[3] = NCI Yeast Anticancer Drug Screen. Data for the rad50EPP+ strain (AID 151);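 also: 0% = growth of vehicle-treated control cultures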; settings: S. cerevisiae rad50 mutant strain, hits give high values
Procedure, shortened: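 Genetically defined yeast (rad50EPP+, DNA damage repair alteration) is grown with compound, and inhibition of growth is expressed relative to vehicle-treated controls.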

[4] = NCI Yeast Anticancer Drug Screen. Data for the rad50 strain (AID 155);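 also: 0% = growth of vehicle-only cultures of the same strain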; settings: S. cerevisiae rad50 strain growth inhibition, hits give high values
Procedure, shortened: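 Cells are treated with compound, grown, and their growth is then scored against vehicle-only cultures of the same repair-deficient yeast strain.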

[5] = NCI Yeast Anticancer Drug Screen. Data for the mec2-1 strain (AID 157); settings: S. cerevisiae mec2-1 strain, hits give high values
Procedure, shortened: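 Each compound was tested on mec2-1 yeast, a strain altered in DNA damage repair or cell cycle control. Growth inhibition is reported relative to vehicle.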

[6] = NCI Yeast Anticancer Drug Screen. Data for the rad14 strain (AID 159);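 also: 0% = growth of vehicle-treated control cultures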; settings: S. cerevisiae rad14 strain growth inhibition, hits give high values
Procedure, shortened: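 Readout: yeast growth inhibition, referenced to vehicle-only cultures. Strain bears a defined alteration in DNA damage repair.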

[7] = NCI Yeast Anticancer Drug Screen. Data for the sgs1 mgt1 strain (AID 161);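 also: 0% = growth of cultures given vehicle only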; settings: S. cerevisiae sgs1 mgt1 strain, hits give high values
Procedure, shortened: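 Inhibition of yeast growth, normalised to vehicle-treated controls, is reported for a strain bearing genetic alterations in DNA damage repair.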

[8] = NCI Yeast Anticancer Drug Screen. Data for the CLN2oe strain (AID 163);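 also: 0% = growth of vehicle-only control cultures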; settings: S. cerevisiae CLN2oe strain, hits give high values
Procedure, shortened: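 First, the altered yeast strain was treated with each compound; second, its growth was measured; finally, inhibition was derived by comparison with vehicle controls.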

[9] = NCI Yeast Anticancer Drug Screen. Data for the cln2 rad14 strain (AID 165);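 also: 0% = growth equal to vehicle treated cultures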; settings: S. cerevisiae cln2 rad14 strain, hits give high values
Procedure, shortened: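 Test compounds were added to cln2 rad14 yeast cultures; inhibition of growth was then determined by comparison with vehicle treatment.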

[10] = NCI Yeast Anticancer Drug Screen. Data for the bub3 strain (AID 167); settings: S. cerevisiae bub3 mutant strain, hits give high values
Procedure, shortened: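 Part of a panel of yeast mutants defective in DNA damage repair or cell cycle regulation. Each strain is grown with compound, and inhibition is calculated relative to solvent-treated cultures.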

[11] = NCI Yeast Anticancer Drug Screen. Data for the wt2 strain (AID 169);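 also: 0% = growth of vehicle-treated yeast cultures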; settings: S. cerevisiae wt2 strain growth inhibition, hits give high values
Procedure, shortened: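 The panel's yeast strains carry defined changes in DNA repair or cell cycle genes. Each strain is grown with compound, and growth loss is scored relative to vehicle.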

[12] = NCI Yeast Anticancer Drug Screen. Data for the mlh1 strain (AID 171);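 also: 0% = growth of vehicle-treated control cultures of the same strain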; settings: S. cerevisiae mlh1 strain growth inhibition, hits give high values
Procedure, shortened: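 Inhibition values reflect reduced yeast growth in the presence of compound, referenced to vehicle controls, using a strain chosen for its alteration in DNA repair or cell cycle control.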

[13] = NCI Yeast Anticancer Drug Screen. Data for the sgs1 strain (AID 173);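 also: 0% = growth of vehicle-only control cultures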; settings: S. cerevisiae sgs1 mutant, hits give high values
Procedure, shortened: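 Vehicle-treated cultures served as reference for growth inhibition of a yeast strain altered in DNA damage repair or cell cycle control after compound exposure.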

[14] = NCI Yeast Anticancer Drug Screen. Data for the mlh1 rad18 strain (AID 175); settings: S. cerevisiae mlh1 rad18 strain growth inhibition, hits give high values
Procedure, shortened: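 Inhibition values reflect reduced growth of mutant yeast versus vehicle-treated controls following compound exposure; the mutations affect DNA damage repair.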

[15] = NCI Yeast Anticancer Drug Screen. Data for the rad18 strain (AID 177); settings: S. cerevisiae rad18 mutant growth inhibition, hits give high values
Procedure, shortened: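 Steps: expose repair-mutant yeast to compound; measure growth; express as inhibition relative to vehicle control.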

[16] = at 5.0 µM (retest, dose inferred, filed as 0.5)
[17] = at 50.0 µM (retest, dose inferred, filed as 5.0)

Measured: growth inhibition

CN(C)CC1CCCc2ccccc2C1=O (stereo unspecified)
inactive: [1]; at 1.2 µM -43% | [1]; at 3.7 µM -39% | [1]; at 11.0 µM -41% | [1]; at 33.0 µM 2% | [2]; at 1.2 µM 1% | [2]; at 3.7 µM -11% | [2]; at 11.0 µM -1% | [2]; at 33.0 µM 9% | [2]; at 100.0 µM 53% | [3]; at 1.2 µM 6% | [3]; at 3.7 µM -4% | [3]; at 11.0 µM 26% | [4]; at 1.2 µM -5% | [4]; at 3.7 µM -2% | [4]; [16] -14% | [4]; at 11.0 µM 5% | [4]; at 33.0 µM 41% | [4]; [17] 40% | [4]; at 50.0 µM 66.2% | [5]; at 1.2 µM -4% | [5]; at 3.7 µM -12% | [5]; [16] -11% | [5]; at 11.0 µM -7% | [5]; at 33.0 µM 20% | [5]; [17] -2% | [5]; at 50.0 µM 23.4% | [6]; at 1.2 µM -6% | [6]; at 3.7 µM -13% | [6]; at 11.0 µM 3% | [6]; at 33.0 µM 12% | [7]; [16] -1% | [7]; [17] 22% | [7]; at 50.0 µM 50.3% | [8]; at 1.2 µM -7% | [8]; at 3.7 µM 1% | [8]; at 11.0 µM 22% | [8]; at 33.0 µM 14% | [9]; [16] -10% | [9]; [17] 20% | [9]; at 50.0 µM 5.05% | [10]; at 1.2 µM 24% | [10]; at 3.7 µM 23% | [10]; [16] -25% | [10]; at 11.0 µM 19% | [10]; at 33.0 µM 28% | [10]; [17] 40% | [10]; at 50.0 µM 32.3% | [11]; at 1.2 µM -32% | [11]; at 3.7 µM -31% | [11]; at 11.0 µM -36% | [11]; at 33.0 µM -1% | [12]; at 1.2 µM 23% | [12]; at 3.7 µM 28% | [12]; at 11.0 µM 29% | [13]; at 1.2 µM -15% | [13]; at 3.7 µM -12% | [13]; at 11.0 µM 12% | [13]; at 33.0 µM 32% | [14]; [16] 13% | [14]; [17] 66%
active: [1]; at 100.0 µM 76% | [3]; at 33.0 µM 76% | [3]; at 100.0 µM 97% | [4]; at 100.0 µM 91% | [5]; at 100.0 µM 85% | [6]; at 100.0 µM 81% | [8]; at 100.0 µM 89% | [10]; at 100.0 µM 95% | [11]; at 100.0 µM 76% | [12]; at 33.0 µM 76% | [12]; at 100.0 µM 95% | [13]; at 100.0 µM 84% | [14]; at 50.0 µM 70.2%

C=Cc1cnc([N+](=O)[O-])n1C
active: [1]; at 33.0 µM 85% | [1]; at 100.0 µM 95% | [2]; at 100.0 µM 85% | [3]; at 33.0 µM 82% | [3]; at 100.0 µM 91% | [4]; at 33.0 µM 86% | [4]; [17] 87% | [4]; at 50.0 µM 78.5% | [4]; at 100.0 µM 94% | [5]; at 33.0 µM 87% | [5]; [17] 94% | [5]; at 50.0 µM 85.7% | [5]; at 100.0 µM 95% | [6]; at 11.0 µM 76% | [6]; at 33.0 µM 96% | [6]; at 100.0 µM 98% | [7]; [17] 95% | [7]; at 50.0 µM 83.1% | [8]; at 100.0 µM 86% | [9]; [17] 93% | [9]; at 50.0 µM 90.2% | [10]; at 50.0 µM 82.1% | [10]; at 100.0 µM 82% | [11]; at 100.0 µM 96% | [12]; at 100.0 µM 90% | [13]; at 33.0 µM 85% | [13]; at 100.0 µM 92% | [14]; [16] 79% | [14]; [17] 90% | [14]; at 50.0 µM 90.2% | [15]; at 1.2 µM 85% | [15]; at 3.7 µM 92% | [15]; at 11.0 µM 94% | [15]; at 33.0 µM 94% | [15]; at 100.0 µM 94%
inactive: [1]; at 1.2 µM 2% | [1]; at 3.7 µM 35% | [1]; at 11.0 µM 65% | [2]; at 1.2 µM 13% | [2]; at 3.7 µM 21% | [2]; at 11.0 µM 19% | [2]; at 33.0 µM 39% | [3]; at 1.2 µM -1% | [3]; at 3.7 µM 15% | [3]; at 11.0 µM 41% | [4]; at 1.2 µM 3% | [4]; at 3.7 µM 17% | [4]; [16] 23% | [4]; at 11.0 µM 52% | [5]; at 1.2 µM 11% | [5]; at 3.7 µM 3% | [5]; [16] 0% | [5]; at 11.0 µM 26% | [6]; at 1.2 µM -1% | [6]; at 3.7 µM 25% | [7]; [16] 61% | [8]; at 1.2 µM -14% | [8]; at 3.7 µM 8% | [8]; at 11.0 µM 14% | [8]; at 33.0 µM 33% | [9]; [16] 39% | [10]; at 1.2 µM -5% | [10]; at 3.7 µM -2% | [10]; [16] 8% | [10]; at 11.0 µM -2% | [10]; at 33.0 µM 20% | [10]; [17] 69% | [11]; at 1.2 µM -31% | [11]; at 3.7 µM -43% | [11]; at 11.0 µM -34% | [11]; at 33.0 µM 63% | [12]; at 1.2 µM -4% | [12]; at 3.7 µM 7% | [12]; at 11.0 µM 18% | [12]; at 33.0 µM 44% | [13]; at 1.2 µM 22% | [13]; at 3.7 µM 51% | [13]; at 11.0 µM 69%

O=C(Nc1ccc2c(c1)Cc1c-2ccc([N+](=O)[O-])c1F)C(F)(F)F
inactive: [1]; at 1.2 µM 4% | [1]; at 3.7 µM 4% | [1]; at 11.0 µM 5% | [1]; at 33.0 µM 5% | [1]; at 100.0 µM 3% | [2]; at 1.2 µM 2% | [2]; at 3.7 µM 3% | [2]; at 11.0 µM 7% | [2]; at 33.0 µM 4% | [2]; at 100.0 µM 3% | [3]; at 1.2 µM 9% | [3]; at 3.7 µM 0% | [3]; at 11.0 µM 6% | [3]; at 33.0 µM 11% | [3]; at 100.0 µM 20% | [4]; at 1.2 µM 2% | [4]; at 3.7 µM 4% | [4]; [16] 2% | [4]; at 11.0 µM 4% | [4]; at 33.0 µM 3% | [4]; [17] 11% | [4]; at 50.0 µM 2.95% | [4]; at 100.0 µM 4% | [5]; at 1.2 µM -1% | [5]; at 3.7 µM 0% | [5]; [16] -17% | [5]; at 11.0 µM -1% | [5]; at 33.0 µM 1% | [5]; [17] -11% | [5]; at 50.0 µM 1.35% | [5]; at 100.0 µM 2% | [6]; at 1.2 µM 1% | [6]; at 3.7 µM 1% | [6]; at 11.0 µM 0% | [6]; at 33.0 µM 2% | [6]; at 100.0 µM 2% | [7]; [16] 23% | [7]; [17] 19% | [7]; at 50.0 µM -3.05% | [8]; at 1.2 µM -2% | [8]; at 3.7 µM -3% | [8]; at 11.0 µM -4% | [8]; at 33.0 µM -11% | [8]; at 100.0 µM -4% | [9]; [16] 4% | [9]; [17] 7% | [9]; at 50.0 µM -10.7% | [10]; at 1.2 µM -2% | [10]; at 3.7 µM 1% | [10]; [16] -4% | [10]; at 11.0 µM 1% | [10]; at 33.0 µM 1% | [10]; [17] 12% | [10]; at 50.0 µM 8.35% | [10]; at 100.0 µM -4% | [11]; at 1.2 µM 2% | [11]; at 3.7 µM 0% | [11]; at 11.0 µM 2% | [11]; at 33.0 µM 2% | [11]; at 100.0 µM 0%
